# Compound activity: PubChem BioAssay, National Center for Advancing Translational Sciences (NCATS)
# Hits are enriched below; roughly 12% of the tested compounds scored in any of these assays.
# JMJD2A Tudor – blocks the human JMJD2A Tudor domain. O75164. AlphaScreen JMJD2A-Tudor / H3K4me3 peptide binding. Potency, µM (titrated, usually from 114 µM), inactives show top-dose activity change, negative = inhibition, actives largely listed as inhibitors. hit rate 4.4% among 390,000. AID 504339; also: potency is read from the fitted curve at half-maximal effect; % is scaled to controls: 0 for no effect and ±100 for the full control effect; nearly all actives have a fitted effect of over 50% in size
# BAZ2B inh – inhibitors of human BAZ2B bromodomain; AlphaScreen BAZ2B-H3K14Ac peptide displacement; Q9UIF8; Potency, µM (series often up to 114 µM), for the others: at the top dose activity change, negative = inhibition, most hits filed as inhibitors; hit rate 4.4% among 360,000; also: potency is read from the fitted curve at half-maximal effect; % is scaled to controls: 0 for no effect and ±100 for the full control effect; nearly all actives have a fitted effect of over 60% in size
# Target sequence (Q9UIF8 whole entry, looked up): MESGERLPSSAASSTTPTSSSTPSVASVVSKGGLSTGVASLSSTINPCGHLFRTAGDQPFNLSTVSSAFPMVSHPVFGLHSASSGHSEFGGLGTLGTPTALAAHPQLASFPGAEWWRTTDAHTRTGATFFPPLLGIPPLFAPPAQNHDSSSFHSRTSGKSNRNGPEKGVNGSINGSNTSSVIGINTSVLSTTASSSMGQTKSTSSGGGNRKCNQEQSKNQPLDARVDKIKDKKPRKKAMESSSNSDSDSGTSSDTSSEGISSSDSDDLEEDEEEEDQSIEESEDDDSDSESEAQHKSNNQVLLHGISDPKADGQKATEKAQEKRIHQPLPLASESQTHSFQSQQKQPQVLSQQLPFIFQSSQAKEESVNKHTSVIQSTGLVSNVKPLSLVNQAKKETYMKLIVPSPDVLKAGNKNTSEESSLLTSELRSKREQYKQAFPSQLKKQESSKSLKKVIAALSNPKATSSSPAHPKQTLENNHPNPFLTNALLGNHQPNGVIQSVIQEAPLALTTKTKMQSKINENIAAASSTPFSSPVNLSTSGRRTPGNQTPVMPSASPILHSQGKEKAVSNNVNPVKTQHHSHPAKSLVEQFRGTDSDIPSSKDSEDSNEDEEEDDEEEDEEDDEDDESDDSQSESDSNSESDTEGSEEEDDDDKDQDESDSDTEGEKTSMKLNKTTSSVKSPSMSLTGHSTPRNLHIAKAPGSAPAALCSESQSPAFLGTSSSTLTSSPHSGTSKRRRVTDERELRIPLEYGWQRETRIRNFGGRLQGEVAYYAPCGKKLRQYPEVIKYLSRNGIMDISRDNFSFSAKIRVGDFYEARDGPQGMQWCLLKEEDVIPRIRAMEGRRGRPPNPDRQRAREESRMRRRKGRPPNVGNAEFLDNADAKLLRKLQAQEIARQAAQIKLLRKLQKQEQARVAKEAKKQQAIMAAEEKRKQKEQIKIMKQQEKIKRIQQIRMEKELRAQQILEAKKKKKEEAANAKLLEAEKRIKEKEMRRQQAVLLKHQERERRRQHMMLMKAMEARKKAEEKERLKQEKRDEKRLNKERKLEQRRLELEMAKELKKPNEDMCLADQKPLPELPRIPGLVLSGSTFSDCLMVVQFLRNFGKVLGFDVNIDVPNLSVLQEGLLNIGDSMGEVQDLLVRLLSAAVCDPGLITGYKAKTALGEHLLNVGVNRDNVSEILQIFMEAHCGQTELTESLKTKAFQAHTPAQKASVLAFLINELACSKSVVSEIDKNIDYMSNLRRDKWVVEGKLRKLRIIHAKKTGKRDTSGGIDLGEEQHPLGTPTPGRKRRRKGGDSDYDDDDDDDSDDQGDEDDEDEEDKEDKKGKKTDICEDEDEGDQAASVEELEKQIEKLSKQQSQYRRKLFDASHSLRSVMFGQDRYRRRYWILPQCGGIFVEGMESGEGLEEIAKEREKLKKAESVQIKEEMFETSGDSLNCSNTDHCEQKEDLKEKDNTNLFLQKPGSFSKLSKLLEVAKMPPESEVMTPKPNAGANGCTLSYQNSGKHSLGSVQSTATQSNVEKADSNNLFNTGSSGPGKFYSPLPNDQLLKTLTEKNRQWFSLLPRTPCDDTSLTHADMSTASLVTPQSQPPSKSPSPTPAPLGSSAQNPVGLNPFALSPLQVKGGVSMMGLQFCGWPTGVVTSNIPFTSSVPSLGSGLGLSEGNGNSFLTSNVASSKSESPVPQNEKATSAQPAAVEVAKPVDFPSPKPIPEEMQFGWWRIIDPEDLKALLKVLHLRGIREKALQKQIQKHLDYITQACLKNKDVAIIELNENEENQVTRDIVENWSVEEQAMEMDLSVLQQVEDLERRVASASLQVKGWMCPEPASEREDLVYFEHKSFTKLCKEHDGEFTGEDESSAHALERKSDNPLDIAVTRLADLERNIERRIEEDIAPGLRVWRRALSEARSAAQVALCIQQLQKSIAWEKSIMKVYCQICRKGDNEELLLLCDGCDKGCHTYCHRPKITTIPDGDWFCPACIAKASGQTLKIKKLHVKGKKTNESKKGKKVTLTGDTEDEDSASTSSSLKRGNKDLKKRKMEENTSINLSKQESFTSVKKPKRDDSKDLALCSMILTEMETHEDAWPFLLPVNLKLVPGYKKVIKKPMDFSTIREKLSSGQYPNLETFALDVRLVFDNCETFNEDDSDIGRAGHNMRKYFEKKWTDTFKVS
#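 Protein-peptide AlphaScreen: BAZ2B 50 nM, b-H3K14Ac 50 nM, 1x PBS pH 7.4 + 0.01% Tween-20. Preincubation 30 min RT; cpd 30 min RT (top 110 uM); beads 20 min RT, light-protected.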
# PLK1 PBD block – inhibitors of human PLK1 polo-box domain binding. P53350. Plk1 PBD binding of FITC phosphopeptide, fluorescence polarization. Potency, µM, for inactives: max response, negative = inhibition, hits mostly inhibitors. hit rate 2.8% among 360,000. AID 720504; also: potency is read from the fitted curve at half-maximal effect; series mostly up to about 57 µM; % is scaled to controls: 0 for no effect and ±100 for the full control effect; nearly all actives have a fitted effect of over 65% in size
# G9a block – G9a (human) methyltransferase inhibition | G9a H3K9 monomethylation, AlphaScreen, 2 h | hit rate 8.8% among 350,000 | Potency, µM (titrated, usually from 102 µM), inactives show top-dose activity, negative = inhibition, most hits filed as inhibitors; also: potency is read from the fitted curve at half-maximal effect; % is scaled to controls: 0 for no effect and ±100 for the full control effect; nearly all actives have a fitted effect of over 75% in size
#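 G9a (20 nM) preincubated 15 min RT with compounds, then 500 nM biotinylated H3K9 peptide and 20 uM SAM added; 2 h RT reaction. Monomethyl-H3K9 product detected by AlphaScreen with anti-H3K9me1 antibody, streptavidin donor and anti-rabbit IgG acceptor beads.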
# HP1b binding inh – blocks HP1-beta chromodomain binding to methylated histone tails. AlphaScreen HP1-beta / biotin-H3K9me3 peptide binding. Potency, µM (top dose mostly 114 µM), inactives show at the highest dose activity change, negative = inhibition, hits mostly inhibitors. hit rate 0.56% among 390,000. AID 540317; also: potency is read from the fitted curve at half-maximal effect; nearly all actives have a fitted effect of over 70% in size
#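 HP1-beta protein (50 nM final) preincubated 30 min at room temperature with biotinylated H3(1-18)K9me3 peptide (50 nM) in PBS pH 7.4, 0.01% Tween-20, then compound added for 30 min. AlphaScreen streptavidin donor/nickel chelate acceptor beads (10 ug/mL final), 30 min dark, luminescence read.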
# PI5P4K alpha inh – inhibitors of human PI5P4K alpha. P48426. PI5P4Kalpha enzyme, ADP-Glo luminescence, 60 min; hits give low values. max response, %. hit rate 1.2% among 330,000; active = max response of -50% or lower; inconclusive = between -30% and -50%; inactive = -30% or higher; also: value at the top dose of about 77 µM; % is scaled to controls: 0 for no effect and ±100 for the full control effect
#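 PI5P4Kalpha ADP-Glo assay; 5 microM ATP final; 60 min RT reaction; HEPES pH 7.4/EGTA/CHAPS, 5% DMSO; controls lacking substrate or enzyme; luminescent end-point.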
# * = called active by the depositor; ? = inconclusive; / = no result given; [ ] = another dose, or the depositor's remark. Unless noted, calls follow the shape of the dose curve; as a rule, active = well fitted curve in the direction sought with a large enough effect; inconclusive = small, poorly fitted or top-dose-only effect, or another doubt; inactive = no such curve, though single readings can be large; an effect the other way counts as inactive or inconclusive.
SMILES,JMJD2A Tudor,BAZ2B inh,PLK1 PBD block,G9a block,HP1b binding inh,PI5P4K alpha inh
NS(=O)(=O)c1ccc(NC(=O)c2cccc3cc4ccccc4nc23)cc1,-20.8%,/,-1.9%,/,17.5%,?
COc1ccc2cc(C3(C)NC(=O)N(CC(=O)Nc4c(C)n(C)n(-c5ccccc5)c4=O)C3=O)ccc2c1 (centres undefined),-8.7%,-26.2%,-0.7%,35.8%[59 µM],23.0%,-0.6
COc1cc(/C=N/NC(=S)N/N=C/c2cc(OC)c(OC)c(OC)c2)cc(OC)c1OC,?,-23.2%,3.7%,?,25.9%,3.6
CCOC(=O)C1=NOC(CNC(=O)c2ccccc2Cl)C1 (centres undefined),-11.1%,-9.5%,-2.0%,19.5%,33.1%,-1.6
N#Cc1nc(Nc2ccc(-c3ccccc3)cc2)nc(NC2CCCC2)n1,-20.5%,/,/,/,/,/
COc1ccc(CC(=S)N2CCOCC2)cc1,-18.9%[57.1 µM],-1.0%,7.52µM*,?,?,-22.3
CO/N=C/C=C1/N(C)c2ccccc2C1(C)C,-13.4%,?,-11.6%,50.1µM*,15.8%,14.3
CCCCN(CCCN)c1ccc(Br)cn1,-21.1%,/,/,/,13.2%,/
Cc1ccc(NC(=O)CN(C)C(=O)c2cccc(S(=O)(=O)N3CCc4ccccc4C3)c2)cc1,/,/,-12.2%,/,/,3.1
Cc1ccc(Nc2nc(N)c([N+](=O)[O-])c(N3CCCC(C)C3)n2)cc1C (centres undefined),25.1µM*,?,-1.0%,20µM*,?,2.1
CN1CCC2(CC1)CCN(C(=O)c1cc(C(F)(F)F)cc(C(F)(F)F)c1)CC2,/,/,/,15.4%[12.7 µM],/,/
Cc1ccc(NC(=S)N2CCC(NC(=O)c3ccc(C)cc3)CC2)cc1,-18.2%,-1.0%,-1.3%,79.4µM*,-4.8%,0.9
CCc1cccc2c(-c3csc(=NC)n3C)c[nH]c12,-31.3%,-31.2%,?,50.1µM*,1.5%,0.5
O=C(O/N=C(\c1ccccc1)c1ccccn1)c1ccc(Cl)c(Cl)c1,-17.1%,0.0%,-1.2%,3.55µM*,45.8%,11.3
Cc1cc(N2CCN(c3ccccc3)CC2)nc(-c2ccccc2O)n1,-6.9%[57.1 µM],13.6%,-12.1%,-44.8%,69.2%,8.4
c1ccc(-c2c3ccccc3nc3[nH]c4ccccc4c23)cc1,-7.7%,4.3%,-12.2%,89.1µM*,55.8%,19.6
CCN1CCN(c2ccc(S(=O)(=O)N3CCCCC3)cc2NC(=O)c2sccc2C)CC1,-29.0%,?,-6.1%,2.24µM*,9.1%,6.4
COc1ccc(Br)cc1C1NC(c2ccc3c(c2)OCO3)=CC(c2ccccc2O)N1 (centres undefined),-23.8%[57.1 µM],/,/,/,8.4%[57 µM],/
Cc1ccccc1OCC(=O)NNC(=S)NC(=O)c1ccco1,?,8.9%,-16.9%,?,-8.4%,/
Cc1ccccc1NC(=O)c1c(C)[nH]c(=S)c(C#N)c1-c1ccco1,-17.8%,3.6%,?,1.26µM*,5.9%,-63.2*
Cc1ccc(N(CC(=O)NC2CCCCC2)S(=O)(=O)c2c(C)noc2C)cc1,-9.0%,10.5%,-4.9%,-14.5%,56.4%,-1.8
O=c1[nH][nH]c2c1C(c1ccc(F)cc1)OC(CCc1ccccc1)C2 (centres undefined),/,/,10.6µM*,/,/,7.9
CCc1nnc(N/N=C/c2c(F)cccc2Cl)n1N,7.1%,-4.7%,0.7%,44.7µM*,45.0%,0.1
CCc1ccc(Nc2nnc(SCc3cc(=O)n4ccsc4n3)s2)cc1,-16.5%,-3.9%,-15.2%,2µM*,27.4%,?
Cc1ccccc1NC(=O)CC(NCc1cccnc1)C(=O)O (centres undefined),-10.4%,-2.1%,/,?,4.4%,/
SMILES,JMJD2A Tudor,BAZ2B inh,PLK1 PBD block,G9a block,HP1b binding inh,PI5P4K alpha inh
O=C(O)CC1(CC(=O)Nc2cc3ccccc3cn2)CCCCC1,-4.6%,-29.1%,-1.4%,89.1µM*,31.1%,-1.2
C[C@H](NC(=O)c1ccco1)C(=O)Nc1nc(-c2ccccn2)cs1,44.7µM*,/,-12.2%,/,30.5%,-6.8
CC1=CC(c2ccc(Cl)cc2)n2nc(NC(=O)CCC(=O)O)nc2N1 (centres undefined),?,50.1µM*,-27.7%,20µM*,8.6%,-11.3
COc1ccc(/C=N/Nc2nc(N3CCCC3)nc(N3CCCC3)n2)cc1,?,-9.3%,-0.8%,3.2%,-10.9%,-5.5
CCOC(=O)c1ncn2c1C(=O)OC2(C)C,17.8µM*,?,-0.5%,?,7.8%,-6.9
CCOC(=O)N1CCC(c2cc(=O)n3[nH]cc(C(=O)OC)c3n2)CC1,-24.8%,5.0%,-13.5%,17.3%[59 µM],17.1%,0.7
COc1ccc(-c2cc(C(=O)N3CCN(c4ncccn4)CC3)c3ccccc3n2)cc1OC,-12.4%,-4.3%,-1.2%,?,48.1%,-6.1
COC(=O)C(C)Sc1nnc2n(-c3cccc(C)c3)c(=O)c3c4c(sc3n12)CCCC4 (centres undefined),-22.1%,2.7%,5.6%,25.1µM*,31.5%,-1.4
C[C@@H]1C[C@@H]([C@@H](C)CC2CC(=O)NC(=O)C2)C(=O)[C@@H](C)C1,/,/,/,19.6%[59 µM],/,/
Cc1cc(Nc2ccccc2F)n2nc(-c3ccccc3)nc2n1,-0.3%,4.3%,/,9.8%[59 µM],43.3%,/
CCOc1c(Cl)cc(CNCc2ccccn2)cc1OC,-25.4%,56.2µM*,1.1%,39.8µM*,61.0%,-1.1
